Most compounds without a hit are left out; they make up all but 1.2% or so of the library.
RGS7-Gao reg – regulators of human RGS7-Galphao interaction. P09471. Multiplexed bead flow cytometry, RGS7-Galphao binding; actives lie on both sides. binding response (% of control), % at 10 µM. 220,000 tested, 0.35% active. AID 1439; in the data active = binding response below about 49% or above about 150%; inconclusive = no clear call, values can overlap the other calls; inactive = in between;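 note: fluorescent Galphao held in activated GDP-AlF4 state binding bead-coupled RGS7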
RGS16-Gao HTS – modulates binding between human RGS16 and Galphao; 220,000 tested, 0.38% active; bead-based flow cytometry RGS16-Galphao binding, fluorescence; actives lie on both sides; binding response (% of control), % at 10 µM; O15492+P09471;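 note: Galphao activated by GDP with aluminum fluoride before binding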
RGS4-Gao reg – human RGS4-Galphao interaction regulation; P09471; Multiplexed bead flow cytometry, RGS4-Galphao binding; actives lie on both sides; binding response (% of control), % at 10 µM; 220,000 tested, 0.33% active; in the data active = binding response below about 49% or above about 150%; inactive = in between;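 note: fluorescent Galphao activated with aluminum fluoride binding bead-coupled RGS4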
Avidin fluor – compound fluoresces at 488/530 nm on avidin beads; compound fluorescence 488/530 nm, flow cytometry; hits give high values; AID 1775; fluorescence (KMESF) at 10 µM; 220,000 tested, 0.38% active; in the data active = fluorescence above about 47
RGS8-Gao reg – modulates binding of RGS8 to human Galphao; multiplexed bead flow cytometry; actives lie on both sides; response (percent of control binding), % at 10 µM; 220,000 tested, 0.34% active; AID 1423; in the data active = response below about 60% or above about 140%; inactive = in between;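 note: Galphao activated as the GDP aluminium fluoride complex binding bead-coupled RGS8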
GSH fluor – GSH bead compound fluorescence profile | GSH beads flow cytometry, compound fluorescence 488/530 nm; hits give high values | fluorescence (KMESF) at 10 µM | 190,000 tested, 0.25% active; in the data active = fluorescence above about 89;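 note: glutathione beads carrying GST-tagged Bcl family fusion proteins plus one bare bead set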
RGS-Gao – modulates binding between human RGS4 and Galphao. RGS4–Galpha-o binding response, % at 10 µM. AID 1504. multiplexed bead flow cytometry, RGS–Galpha-o binding. 1,600 tested, 99% active. shares compounds with RGS16-Gao HTS;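 note: fluorescently labeled Galpha-o bound to GDP with aluminium fluoride binding biotinylated RGS beads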
Avidin counter – interferes with biotinylated probe binding to avidin beads | shares compounds with RGS16-Gao HTS | streptavidin beads, fluorescein-biotin binding, flow cytometry | inhibition, % at 10 µM | 1,700 tested, under 10 active | AID 1783;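 active = inhibition above 50%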;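 note: median green fluorescence of gated singlet beads compared with DMSO control wells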
RGS8-Gao single – confirmation of regulators of human RGS8-Galphao interaction | shares compounds with RGS16-Gao HTS | bead-based flow cytometry RGS8-Galphao binding, fluorescence; actives lie on both sides | binding response (% of control), % at 10 µM | 1,700 tested, 3% active | AID 1836; in the data active = binding response below about 72% or above about 130%; inactive = in between;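 note: Galphao activated as GDP AlF4 complex before binding bead RGS8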
RGS7-Gao confirm – confirmation of regulators of human RGS7-Galphao interaction; 1,700 tested, 7.8% active; shares compounds with RGS16-Gao HTS; AID 1837; bead-based flow cytometry RGS7-Galphao binding; actives lie on both sides; response (percent of control binding), % at 10 µM; in the data active = response below about 75% or above about 130%; inactive = in between;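 note: fluorescent Galphao activated with GDP and aluminum fluoride binding bead-coupled RGS7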
RGS16-Gao conf – RGS16-Galphao interaction regulation, single point confirmation | bead-based flow cytometry, RGS16-Galphao binding; actives lie on both sides | AID 1838 | 1,700 tested, 4% active | shares compounds with RGS16-Gao HTS | response (% of control binding), % at 10 µM; in the data active = response below about 74% or above about 130%; inactive = in between;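 note: Galphao activated as the GDP aluminium fluoride complex binding bead-coupled RGS16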
RGS4-Gao single – confirmation of regulators of human RGS4-Galphao interaction; shares compounds with RGS16-Gao HTS; 1,700 tested, 4% active; RGS4-Galphao binding, multiplexed bead flow cytometry; actives lie on both sides; binding response (% of control), % at 10 µM; in the data active = binding response below about 74% or above about 130%; inactive = in between
RGS19-Gao conf – confirmation of regulators of human RGS19-Galphao interaction; shares compounds with RGS16-Gao HTS; bead-based flow cytometry RGS19-Galphao binding; actives lie on both sides; response (percent of control binding), % at 10 µM; 1,700 tested, 5% active; in the data active = response below about 50% or above about 160%; inactive = in between
Hits are given with their value; n = inactive; u = inconclusive; x = not tested or not shown; + = active, no number; [ ] = remark or other dose. Unless noted, the rule behind the calls is not given here.

SMILES | RGS7-Gao reg | RGS16-Gao HTS | RGS4-Gao reg | Avidin fluor | RGS8-Gao reg | GSH fluor | Avidin counter | RGS8-Gao single | RGS7-Gao confirm | RGS16-Gao conf | RGS4-Gao single | RGS19-Gao conf | others
CC1(C)CC(NC(=O)c2ccccc2C(=O)NC2CC(C)(C)NC(C)(C)C2)CC(C)(C)N1 | n | n | n | n | n | n | x | x | x | x | x | x
NNc1ncnc2scc(-c3ccc(Cl)cc3)c12 | n | n | n | n | 149[activator] | n | n | n | n | n | n | n | RGS-Gao=138
Cc1ccc(NC(=S)N(Cc2ccccc2)C(C)C)cc1 | u | n | 27 | n | n | x | n | n | n | n | n | n
Cc1cc(C)nc(SCC(N)=O)n1 | u | n | n | n | n | x | x | x | x | x | x | x
Cc1c(NC(=O)CNCc2ccc3c(c2)OCO3)c(=O)n(-c2ccccc2)n1C | u | n | n | n | n | x | x | x | x | x | x | x
COc1ccc(-n2nc(C(=O)NCC(=O)N3CCN(C)CC3)c3ccccc3c2=O)cc1OC | n | n | n | n | 141.8[activator] | n | n | n | n | n | n | n | RGS-Gao=108.5
Cc1cc(C)cc(NC(=S)NCc2ccc(S(N)(=O)=O)cc2)c1 | x | n | n | x | n | n | n | n | n | n | n | n
CCOc1ccc(S(=O)(=O)NC2CCCCCC2)cc1 | 34.7 | n | 45.9 | n | 49.9 | n | n | n | n | n | n | n
CC(=O)NN1C(=O)c2ccccc2NC1c1ccccn1 (configuration not stated) | n | 22 | n | n | n | n | n | n | n | n | n | n | RGS-Gao=97
O=Cc1ccc(O)c(O)c1 | n | n | n | n | n | n | x | x | x | x | x | x
COC(=O)c1ccc(Oc2ccc3nncn3n2)cc1 | n | n | n | n | n | n | x | x | x | x | x | x
Cc1cc(NC(=O)CSc2nc3c(c(=O)n2-c2ccc(Br)cc2)SCC3)no1 | n | n | n | n | n | n | x | x | x | x | x | x
O=C(COC(=O)c1ccc(F)c(S(=O)(=O)N2CCCCC2)c1)NCc1ccc(F)cc1 | n | n | n | n | n | n | x | x | x | x | x | x
O=C(NC1(C(F)(F)F)NC(=O)N(Cc2cccnc2)C1=O)c1ccccc1 (configuration not stated) | 41.6 | n | 46.2 | n | 52.1 | n | n | n | n | n | n | n
CCN1C(=O)C(CC(=O)Nc2ccc(OC)cc2)N(Cc2ccco2)C1=S (configuration not stated) | n | n | n | n | 142.9[activator] | n | n | n | n | n | n | n | RGS-Gao=115.5
O=C(COc1ccccc1[N+](=O)[O-])Nc1ccc(Br)cc1 | u | n | n | n | n | x | x | x | x | x | x | x
CCCC(=O)Nc1nc2c(C)c(Cl)ccc2s1 | u | n | n | n | n | x | x | x | x | x | x | x
O=C(COc1ccc2ccccc2c1)NCCc1ccc2c(c1)OCCO2 | n | 113[activator] | 31 | n | 106[activator] | n | n | n | n | n | n | n

Screening results (PubChem)
